From PubChem BioAssay
Compounds with a hit are over-represented: about 3.5% of the library has one in this group of screens.
Mtb UGM inh = M. tuberculosis UGM enzyme inhibitors, primary screen, biochemical, fluorescence polarization, single point; UDP-galactopyranose mutase (Mycobacterium tuberculosis (strain ATCC 25618 / H37Rv)), …; purified UGM, fluorescence polarization probe displacement; inhibition, % at 10 µM; actives 0.06% (n = 320,000); AID 504406, 2011; in the data active = inhibition above about 10%, passing the limit was not always enough
Target sequence (P9WIQ1 whole entry, looked up): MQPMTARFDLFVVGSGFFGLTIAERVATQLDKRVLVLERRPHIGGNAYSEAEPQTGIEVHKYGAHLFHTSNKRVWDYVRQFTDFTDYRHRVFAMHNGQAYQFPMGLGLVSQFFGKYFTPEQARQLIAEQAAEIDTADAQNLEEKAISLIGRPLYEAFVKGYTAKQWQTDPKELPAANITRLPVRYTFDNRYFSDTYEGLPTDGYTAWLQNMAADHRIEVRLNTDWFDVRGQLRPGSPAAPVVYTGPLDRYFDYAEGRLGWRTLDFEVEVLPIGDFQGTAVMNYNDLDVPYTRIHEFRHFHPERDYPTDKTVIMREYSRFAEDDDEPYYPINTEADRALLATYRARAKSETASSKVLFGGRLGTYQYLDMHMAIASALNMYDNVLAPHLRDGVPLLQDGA
GDH-TPI counter-1 = GDH-TPI coupling enzyme inhibitors, primary screen, artefact control for M. tuberculosis FBA inhibitor project, biochemical, absorbance, full deck; GDH-TPI coupled enzyme counterscreen, NADH absorbance; inhibition, % at 4.8 µM; actives 1.2% (n = 360,000); AID 588335, 2011; in the data active = inhibition above about 30%;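 also: 0% = DMSO wells and 100% = wells lacking the enzyme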
Mtb FBA inh = Mtb FBA enzyme inhibitors, primary screen, biochemical, fluorescence, strain H37Rv | Fructose-bisphosphate aldolase (Mycobacterium tuberculosis (strain ATCC 25618 / H37Rv)), … | actives 2.3% (n = 360,000) | purified M. tuberculosis FBA, fluorescence read-out | AID 588726, 2011 | inhibition, % at 1 µM;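 also: 0% = vehicle and 100% = reference inhibitor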
Rv3671c protease = Rv3671c serine protease inhibitors, primary screen, biochemical, fluorescence polarization, M. tuberculosis H37Rv; P9WHR9; inhibition, % at 5.96 µM; actives 0.048% (n = 320,000); in the data active = inhibition above about 38%;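 also: extracellular domain of Rv3671c used as enzyme; 0% = enzyme with DMSO and 100% = no enzyme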
Mtb FBA confirm = M. tuberculosis aldolase blockers, biochemical, fluorescence, strain H37Rv, confirmation; inhibition, % at 1 µM; AID 651616, 2012; actives 78% (n = 5,600); purified M. tuberculosis FBA, fluorescence read-out; shares compounds with Mtb FBA inh;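 also: 0% = vehicle wells and 100% = reference inhibitor wells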
GDH-TPI counter-2 = GDH-TPI coupling enzyme inhibitors, artefact control for M. tuberculosis FBA inhibitor project, biochemical, fluorescence, high throughput | shares compounds with Mtb FBA inh | GDH-TPI coupled enzyme counterscreen | inhibition, % at 1 µM | actives 81% (n = 5,600) | AID 652141, 2013; in the data active = inhibition above about 10%
GDH-TPI dose = GDH-TPI coupling enzyme inhibitors, dose response, artefact control for M. tuberculosis FBA inhibitor project, biochemical, fluorescence, IC50; shares compounds with Mtb FBA inh; GDH-TPI coupled enzyme assay, artifact counterscreen; IC50, µM; actives 79% (n = 170); call rule not given here
An asterisk follows results filed as active; nt = no result given; + = active, no number. Rule as the data show it, unless noted: active = inhibition above about 27%; inactive = the rest.

SMILES	Mtb UGM inh	GDH-TPI counter-1	Mtb FBA inh	Rv3671c protease	Mtb FBA confirm	GDH-TPI counter-2	others
CCCCN(CC)CCNC(=O)c1cc2c(=O)n(CC)c3ccccc3c2s1	-1.7	18.0	40.4*	0.3	175.6*	115.7*
COc1ccc(OCCn2cc(/C=N/NC(=O)c3ccncc3)c3ccccc32)cc1	-0.3	8.9	1.9	3.2	nt	nt
O=C1CC(C(=O)Nc2ccccc2)C2(CCCCC2)O1 (configuration not stated)	-0.8	2.0	50.1*	-0.9	3.4	-4.1
CCCOC1CCCN(Cc2nc(-c3ccc(C(=O)OC)cc3)no2)C1 (configuration not stated)	-1.7	10.8	6.2	4.2	nt	nt
Cc1ccc(-c2ccc(CCC(=O)O)n2CC2CCCO2)cc1 (configuration not stated)	-0.5	-1.3	40.7*	8.1	91.7*	60.1*
COc1ccc2oc(=O)c(C(=O)NCc3cccnc3)cc2c1	-4.9	3.8	43.7*	5.6	-4.1	-5.3
Cn1c(-c2ccccc2O)cc2ccccc21	1.2	-4.0	31.7*	-9.9	139.8*	118.6*
COc1ccc(OC)c(/C=N/NC(=O)CC(=O)NCc2ccccc2)c1	-1.0	-3.5	29.3*	0.9	111.2*	103.2*
CCn1cc(-c2cc(C(=O)O)c3ccccc3n2)cn1	0.2	3.1	53.8*	4.3	59.7*	44.5*
O=C(O)c1ccc(-c2nc3ccccc3s2)o1	4.1	42.0*	43.8*	-0.7	35.0*	29.4*
Cc1c(O)ccc2c(CN(C)Cc3ccccc3)cc(=O)oc12	2.0	16.0	47.1*	6.5	56.2*	51.4*
C/C=C(/C)C(=O)O[C@H]1[C@@H](O)c2c(ccc3ccc(=O)oc23)OC1(C)C	0.7	20.2	34.3*	-4.1	92.8*	79.5*
C=CCn1c(-c2ccc(N)cc2)nc2ccccc21	0.2	12.0	91.6*	7.8	11.6	-2.8
CC(=NCCO)c1c(O)n(C2CCCCC2)c(=O)[nH]c1=O	-1.0	-1.5	2.2	-0.9	nt	nt
Cc1cc(OCC(=O)N2CCC(C(N)=O)CC2)c2c3c(c(=O)oc2c1)CCCC3	1.5	-2.1	16.8	-6.1	nt	nt
Cc1cc(OCC(=O)N[C@@H](CSCc2ccccc2)C(=O)O)c2c(C)c(C)c(=O)oc2c1	1.3	17.6	62.3*	-6.1	78.0*	68.3*
CN(C)c1ccc(/C=C(/C(=O)c2ccc(Cl)cc2Cl)n2cncn2)cc1	nt	-6.6	-41.0	-2.5	nt	nt
COc1ccc(CNC(=O)Nc2nc(C(N)c3ccccc3)cs2)cc1 (configuration not stated)	nt	9.8	-1.2	nt	nt	nt
c1ccc2cc3[nH]c(CN4CCOCC4)nc3cc2c1	-5.3	6.9	103.0*	0.1	7.7	-5.7
CCc1ccc(C(=O)COC(=O)c2cccnc2Cl)cc1	3.3	5.1	-0.7	0.5	nt	nt
Cc1cccc(OCC(=O)N2CCC3(CC2)CC(=O)c2ccccc2O3)c1	-0.6	7.9	6.2	-2.4	nt	nt
CNc1cncc(-c2ccc(F)cc2F)n1	nt	14.3	111.5*	nt	103.7*	67.7*
O=C(/C=C/C=C/c1ccccc1)CC1(O)C(=O)N(CCc2ccccc2)c2ccccc21 (configuration not stated)	0.7	17.1	-0.9	-19.5	nt	nt
CCc1cc2c(CN(C)Cc3ccccc3F)cc(=O)oc2cc1O	0.3	6.0	57.6*	-18.0	+	+
COc1ccc(OC)c(/C=N/NC(=O)CCc2ccc(O)c(O)c2)c1	4.5	4.5	42.6*	7.3	126.8*	98.5*
SMILES	Mtb UGM inh	GDH-TPI counter-1	Mtb FBA inh	Rv3671c protease	Mtb FBA confirm	GDH-TPI counter-2	others
COCCNC(=O)c1cc(-c2ccc(-c3ccccc3)cc2)nc2ccccc12	-1.2	16.8	107.6*	-20.4	+	+
O=C(CCNc1cccc(F)c1)c1cc2ccccc2o1	-0.4	2.5	28.4*	0.2	3.6	-5.1
Cc1ccc(-c2nc(C#N)c(N3CCC(C)CC3)o2)cc1	-0.9	4.1	67.1*	0.4	61.1*	58.5*
CCOC(=O)COc1ccc2c(c1)C(=O)CC(C)(C)O2	1.7	19.8	48.5*	-3.8	23.4	6.3	GDH-TPI dose=2.93*
Cc1ccc(Cl)cc1-c1cc(C(=O)NCc2cc(C(F)(F)F)cc(C(F)(F)F)c2)[nH]n1	nt	-3.5	0.3	nt	nt	nt
CC(Oc1ccccc1F)C(=O)NNC(=O)CCNC(=O)c1ccccc1Cl (configuration not stated)	-2.8	0.7	0.2	-0.7	nt	nt
COc1ccc(-n2nc(C(=O)NCC(=O)NCCC3=CCCCC3)c3ccccc3c2=O)cc1	1.5	6.5	1.8	-10.0	nt	nt
Cc1ccc2ccccc2c1NC(=O)c1ccco1	2.5	-9.3	-5.2	-1.8	nt	nt
O=C(N/N=C/c1ccccc1F)c1cc2c(ccc3ccccc32)o1	-2.7	13.4	30.3*	1.1	54.4*	35.7*
CCCCNC(=NCc1cccc(C(F)(F)F)c1)Nc1ccccc1	-2.7	-11.6	0.2	-5.6	nt	nt
Cn1c(=O)c(-c2ccccc2)c(O)c2ccccc21	-0.8	11.7	12.9	-8.3	nt	nt
CCCCNC(=O)C1(C)CCN1C(=O)c1cc(-c2ccccc2)cs1 (configuration not stated)	nt	1.3	-1.6	nt	nt	nt
CCOC(=O)N1CCN(C(=O)COc2ccc3c(c2)C(=O)CC(C)(C)O3)CC1	6.1	4.2	41.0*	-12.3	133.8*	114.0*
C/C=C(\C)C(=O)OC(C)(C)[C@@H]1Cc2cc3ccc(=O)oc3cc2O1	-0.1	10.2	92.6*	-9.1	156.7*	113.8*
C=CCN(c1ccccc1)S(=O)(=O)c1cccc(C(=O)O)c1	1.6	4.0	54.4*	-3.5	198.9*	189.0*
COc1ccc2c(c1)C(=O)CC(O)(C(F)F)O2 (configuration not stated)	2.2	4.2	30.7*	10.8	72.2*	52.8*
O=C(N/N=C/c1sc(N2CCOCC2)nc1-c1ccccc1)c1ccccc1F	1.0	nt	nt	-8.1	nt	nt
CCOc1ccc(/C=N/NC(=S)NC2CC3CC2C2C=CCC32)cc1 (configuration not stated)	2.4	6.1	4.4	6.9	nt	nt
